Experimental findings from PubChem BioAssay (NCI) are described below.

Experiment [1] in a line: NCI Yeast Anticancer Drug Screen. Data for the rad50 strain (AID 155).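 Note: 0% = growth of vehicle-only cultures of the same strain.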 Particulars: S. cerevisiae rad50 strain growth inhibition, active compounds read high. The essentials: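 Compounds were tested on a yeast strain with an engineered DNA damage repair alteration; the reported value is growth inhibition normalised to vehicle treatment.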
The nature of experiment [2]: NCI Yeast Anticancer Drug Screen. Data for the mec2-1 strain (AID 157). The following applies: S. cerevisiae mec2-1 strain, active compounds read high. The gist of the method:
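Each compound was tested on mec2-1 yeast, a strain altered in DNA damage repair or cell cycle control. Growth inhibition is reported relative to vehicle.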

Experiment [3] can be described thus: NCI Yeast Anticancer Drug Screen. Data for the sgs1 mgt1 strain (AID 161).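 Note: 0% = growth of cultures given vehicle only.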 Particulars: S. cerevisiae sgs1 mgt1 strain, active compounds read high. The gist of the method: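 Mutant yeast exposed to compound; growth scored against vehicle-only wells.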
Experiment [4] is described as follows: NCI Yeast Anticancer Drug Screen. Data for the cln2 rad14 strain (AID 165).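 Note: 0% = growth equal to vehicle treated cultures.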 The following applies: S. cerevisiae cln2 rad14 strain, active compounds read high. The essentials: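 Test compounds were added to cln2 rad14 yeast cultures; inhibition of growth was then determined by comparison with vehicle treatment.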
A short description of experiment [5]: NCI Yeast Anticancer Drug Screen. Data for the bub3 strain (AID 167). Particulars: S. cerevisiae bub3 mutant strain, active compounds read high. The essentials: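 Growth of a checkpoint-deficient yeast mutant is measured after compound exposure. Values represent inhibition relative to vehicle.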
Experiment [6] in a line: NCI Yeast Anticancer Drug Screen. Data for the mlh1 rad18 strain (AID 175). Particulars: S. cerevisiae mlh1 rad18 strain growth inhibition, active compounds read high. The essentials:
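Inhibition values reflect reduced growth of mutant yeast versus vehicle-treated controls following compound exposure; the mutations affect DNA damage repair.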

[7] abbreviates: at 5.0 µM (retest, dose inferred, filed as 0.5).
Setting [8] is: at 50.0 µM (retest, dose inferred, filed as 5.0).

This is part of a sample that, as a whole, favours compounds with a hit. Of some 79,000 tested, about 15% had one in any assay. Unmarked numbers belong to inactive results. Active and inactive are the calls of the source. Cut-off read from the data, not from the text of the source: active = growth inhibition above about 70%; inactive = the rest.

For `O=C1C=CC(=Nc2cc3c(cc2Br)-c2ccccc2C3Br)O1` (stereo unspecified), the growth inhibition in experiment [1] (setting [7]) is 23%; in experiment [1] (setting [8]) it was 99% (active); in experiment [1] (at 50.0 µM), 28.9%; in experiment [2] (setting [7]), 20%; in experiment [2] (setting [8]), 99% (active); in experiment [2] (at 50.0 µM), 79.8% (active). The growth inhibition in experiment [3] (setting [7]) is 15%; in experiment [3] (setting [8]) it was 100% (active); in experiment [3] (at 50.0 µM), 21.4%; in experiment [4] (setting [7]) it was 6%; in experiment [4] (setting [8]), 99% (active); in experiment [4] (at 50.0 µM) it was -12.8%. Further, the growth inhibition in experiment [5] (setting [7]) is 7%; in experiment [5] (setting [8]) it was 99% (active); in experiment [5] (at 50.0 µM), -3.95%; in experiment [6] (setting [7]), 26%; in experiment [6] (setting [8]), 99% (active); in experiment [6] (at 50.0 µM), 28.9%.

With `CN1C(=O)C2N(C(=O)C1(C)S)c1ccccc1C2(C)C` (stereo unspecified), the growth inhibition in experiment [1] (setting [7]) is -5%; in experiment [1] (setting [8]) it was 37%; in experiment [1] (at 50.0 µM), 47.7%; in experiment [2] (setting [7]) it was -4%; in experiment [2] (setting [8]), 29%; in experiment [2] (at 50.0 µM), 32.5%. The growth inhibition in experiment [3] (setting [7]) is -3%; in experiment [3] (setting [8]), 41%; in experiment [3] (at 50.0 µM), 15.7%; in experiment [4] (setting [7]), -14%; in experiment [4] (setting [8]), 49%; in experiment [4] (at 50.0 µM) it was -17.6%. Also, the growth inhibition was -4% in experiment [5] (setting [7]); 25% in experiment [5] (setting [8]); 10.3% in experiment [5] (at 50.0 µM); -1% in experiment [6] (setting [7]); 32% in experiment [6] (setting [8]); 24.8% in experiment [6] (at 50.0 µM).

As to `Cc1c(S(C)=O)[n+](=O)c2ccccc2n1[O-]` (stereo unspecified), the growth inhibition in experiment [1] (setting [7]) was 13%; in experiment [1] (setting [8]), 85% (active); in experiment [1] (at 50.0 µM), 32.9%; in experiment [2] (setting [7]), 0%; in experiment [2] (setting [8]), 93% (active); in experiment [2] (at 50.0 µM) it was 33.7%. For the same compound, the growth inhibition in experiment [3] (setting [7]) was 8%; in experiment [3] (setting [8]) it was 92% (active); in experiment [3] (at 50.0 µM), 35.9%; in experiment [4] (setting [7]), 2%; in experiment [4] (setting [8]), 40%; in experiment [4] (at 50.0 µM), 7.75%. The growth inhibition in experiment [5] (setting [7]) was -2%; in experiment [5] (setting [8]) it was 89% (active); in experiment [5] (at 50.0 µM) it was -5.5%; in experiment [6] (setting [7]), 18%; in experiment [6] (setting [8]) it was 96% (active); in experiment [6] (at 50.0 µM) it was 58.6%.

Consider `CCC(c1ccc(O)cc1)C(CC)c1ccc(O)c(O)c1` (stereo unspecified), for which the growth inhibition is 16% in experiment [1] (setting [7]); 98% (active) in experiment [1] (setting [8]); 99.6% (active) in experiment [1] (at 50.0 µM); 12% in experiment [2] (setting [7]); 99% (active) in experiment [2] (setting [8]); 99.5% (active) in experiment [2] (at 50.0 µM). In addition, the growth inhibition in experiment [3] (setting [7]) is 13%; in experiment [3] (setting [8]) it was 99% (active); in experiment [3] (at 50.0 µM), 99.5% (active); in experiment [4] (setting [7]), -2%; in experiment [4] (setting [8]) it was 99% (active); in experiment [4] (at 50.0 µM), 99.4% (active). Moreover, the growth inhibition in experiment [5] (setting [7]) is 10%; in experiment [5] (setting [8]), 98% (active); in experiment [5] (at 50.0 µM), 99.5% (active); in experiment [6] (setting [7]) it was 12%; in experiment [6] (setting [8]) it was 97% (active); in experiment [6] (at 50.0 µM) it was 99.5% (active).

With `CCCCCCn1c(SCC)c2ccccc2c1-c1nc(F)nc(F)n1`, the growth inhibition in experiment [1] (setting [7]) was -14%; in experiment [1] (setting [8]), 5%; in experiment [1] (at 50.0 µM) it was 89.1% (active); in experiment [2] (setting [7]), -40%; in experiment [2] (setting [8]), -10%; in experiment [2] (at 50.0 µM), 92.8% (active). The growth inhibition in experiment [3] (setting [7]) was -15%; in experiment [3] (setting [8]), 10%; in experiment [3] (at 50.0 µM), 90.2% (active); in experiment [4] (setting [7]), 14%; in experiment [4] (setting [8]) it was 52%; in experiment [4] (at 50.0 µM), 88.7% (active). Moreover, the growth inhibition was 24% in experiment [5] (setting [7]); 36% in experiment [5] (setting [8]); 88.5% (active) in experiment [5] (at 50.0 µM); 10% in experiment [6] (setting [7]); 34% in experiment [6] (setting [8]); 87.9% (active) in experiment [6] (at 50.0 µM).

As for `CCCCCc1ccc2cc(C(=O)O)[nH]c2c1`, the growth inhibition in experiment [1] (setting [7]) was 4%; in experiment [1] (setting [8]), 59%; in experiment [1] (at 50.0 µM), 96.7% (active); in experiment [2] (setting [7]), 3%; in experiment [2] (setting [8]), 72% (active); in experiment [2] (at 50.0 µM), 95.6% (active). In addition, the growth inhibition in experiment [3] (setting [7]) was -4%; in experiment [3] (setting [8]), 59%; in experiment [3] (at 50.0 µM) it was 95% (active); in experiment [4] (setting [7]), -1%; in experiment [4] (setting [8]) it was 59%; in experiment [4] (at 50.0 µM) it was 97.8% (active). Further, the growth inhibition is 1% in experiment [5] (setting [7]); 47% in experiment [5] (setting [8]); 97.2% (active) in experiment [5] (at 50.0 µM); 3% in experiment [6] (setting [7]); 51% in experiment [6] (setting [8]); 98.2% (active) in experiment [6] (at 50.0 µM).

On to `COC(=O)CCC(NC(=S)N/N=C/c1ccccn1)C(=O)OC` (stereo unspecified), for which the growth inhibition in experiment [1] (setting [7]) is -2%; in experiment [1] (setting [8]), 29%; in experiment [1] (at 50.0 µM) it was 72.1% (active); in experiment [2] (setting [7]), -54%; in experiment [2] (setting [8]), 47%; in experiment [2] (at 50.0 µM), 49.1%. In addition, the growth inhibition in experiment [3] (setting [7]) was -25%; in experiment [3] (setting [8]), 41%; in experiment [3] (at 50.0 µM), 57.4%; in experiment [4] (setting [7]), -11%; in experiment [4] (setting [8]), 33%; in experiment [4] (at 50.0 µM), 60.8%. In addition, the growth inhibition in experiment [5] (setting [7]) is -6%; in experiment [5] (setting [8]), 59%; in experiment [5] (at 50.0 µM), 71.8% (active); in experiment [6] (setting [7]), -30%; in experiment [6] (setting [8]) it was 48%; in experiment [6] (at 50.0 µM), 61.8%.
